Reference: PubChem BioAssay (Tox21)
“And” between values parts separate entries of the source, which are not always exact repeats. Equal values may be shown once. Unmarked numbers belong to inactive results. Entries that show only a call come without a potency. The source made the active and inactive calls. Unless noted, calls come from the whole dose curve; as a rule, active = well fitted curve in the direction sought with a large enough effect in the repeat runs; inconclusive = weak or mixed curves; inactive = no such curve, though single readings can be large; an effect the other way counts as inactive or inconclusive.

How the values were obtained:
[1] = qHTS assay for small molecules that induce genotoxicity in human embryonic kidney cells expressing luciferase-tagged ATAD5 (AID 651632); note: nearly all actives have a fitted effect of over 15% in size; note: potency is the fitted concentration of half-maximal effect
Method in brief: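 HEK293T cells carrying a luciferase reporter tagged to ATAD5 were exposed to compound or DMSO vehicle for 16 hr at 37C, 5% CO2. Amplite was added, and after 30 min at room temperature luciferase activity was read as a marker of ATAD5 induction.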

[2] = qHTS assay for small molecules that induce genotoxicity in human embryonic kidney cells expressing luciferase-tagged ATAD5 - cell viability (AID 651634; calls by dose curve; note: nearly all actives have a fitted effect of over 25% in size; note: potency is the fitted concentration of half-maximal effect)
Method in brief: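 HEK293T cells expressing luciferase-tagged ATAD5 were exposed to compound or DMSO for 15.5 hr at 37C, 5% CO2. Viability was then read as live-cell protease activity by CellTiter-Fluor fluorescence after 30 min at 37C.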

[3] = qHTS assay for small molecule disruptors of the mitochondrial membrane potential - cell viability (AID 720634; calls by dose curve; note: nearly all actives have a fitted effect of over 20% in size; note: potency is the fitted concentration of half-maximal effect)
Method in brief: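 HepG2 cells seeded overnight at 37 C, then exposed to compound or DMSO for 1 hr at 37 C, 5% CO2. m-MPI dye added, then CellTiter-Glo for 30 min at room temperature; viability read as ATP luminescence.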

[4] = qHTS assay to test for compound auto fluorescence at 590 nm (red) in HepG2 cells (AID 720674)
Method in brief: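 Fluorescence at 590 nm emission following 540 nm excitation was recorded from HepG2 wells one hour after compound transfer, with DMSO-only wells as vehicle and Rose Bengal sodium equivalency as the scale.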

[5] = qHTS assay to test for compound auto fluorescence at 535 nm (green) in HepG2 cells (AID 720675)
[6] = qHTS assay to test for compound auto fluorescence at 460 nm (blue) in HEK293 cells (AID 720678)
Method in brief: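 After cell attachment (4-5 hr, 37C), compounds were pinned onto HEK293 monolayers in 10% dialyzed FBS medium. The blue channel (405/460 nm) was read following overnight culture. Equivalency was calculated against triamterene.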

[7] = qHTS assay to test for compound auto fluorescence at 590 nm (red) in HEK293 cells (AID 720679)
Method in brief: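 Plates of HEK293 cells (10% dialyzed FBS) are treated with 23 nL compound or DMSO vehicle after a 4-5 hr attachment period, incubated overnight at 37C, and read for red fluorescence at 540/590nm.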

[8] = qHTS assay to test for compound auto fluorescence at 535 nm (green) in HEK293 cells (AID 720680)
[9] = qHTS assay to test for compound auto fluorescence at 535 nm (green) in HEK293 cell free culture (AID 720682)
Method in brief: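 No cells present: wells hold DMEM supplemented with 10% FBS, into which compound or vehicle is pinned. Green emission is then recorded (485 nm excitation, 535 nm emission) and scaled to fluorescein.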

[10] = qHTS assay to test for compound auto fluorescence at 590 nm (red) in HEK293 cell free culture (AID 720683)
Method in brief: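 Cell-free wells of DMEM with 10% FBS received compound, and intrinsic fluorescence was read at excitation/emission 540/590 nm. Values expressed as equivalence to Rose Bengal sodium.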

[11] = qHTS assay to test for compound auto fluorescence at 460 nm (blue) in HepG2 cell free culture (AID 720685)
Method in brief: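 Compound (23 nL) or DMSO pinned into cell-free MEM with 10% FBS; blue fluorescence read at 405/460 nm excitation/emission, expressed as auto-fluorescence equivalency to triamterene.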

[12] = qHTS assay to test for compound auto fluorescence at 535 nm (green) in HepG2 cell free culture (AID 720686)
[13] = qHTS assay to test for compound auto fluorescence at 460 nm (blue) in HepG2 cells (AID 720687)
Method in brief: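 HepG2 cells in MEM with 10% FBS, attached overnight at 37 C, were exposed to compound or DMSO for 1 hr at 37 C, 5% CO2. Blue fluorescence was read at 405/460 nm, with triamterene as reference fluorophore.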

[14] = target: Glucocorticoid receptor (Homo sapiens) (UniProt P04150); experiment: qHTS assay to identify small molecule agonists of the glucocorticoid receptor (GR) signaling pathway (AID 720691; active = well fitted activation curve with a large enough effect in the signal ratio in the repeat runs, not every such curve was filed as active; inconclusive = weak or mixed curves, or effect the other way; inactive = no such curve, though single readings can be large or run the other way; the % refers to the signal ratio; note: potency is the fitted concentration of half-maximal effect)
Sequence of Glucocorticoid receptor (Homo sapiens) (P04150 whole entry, looked up): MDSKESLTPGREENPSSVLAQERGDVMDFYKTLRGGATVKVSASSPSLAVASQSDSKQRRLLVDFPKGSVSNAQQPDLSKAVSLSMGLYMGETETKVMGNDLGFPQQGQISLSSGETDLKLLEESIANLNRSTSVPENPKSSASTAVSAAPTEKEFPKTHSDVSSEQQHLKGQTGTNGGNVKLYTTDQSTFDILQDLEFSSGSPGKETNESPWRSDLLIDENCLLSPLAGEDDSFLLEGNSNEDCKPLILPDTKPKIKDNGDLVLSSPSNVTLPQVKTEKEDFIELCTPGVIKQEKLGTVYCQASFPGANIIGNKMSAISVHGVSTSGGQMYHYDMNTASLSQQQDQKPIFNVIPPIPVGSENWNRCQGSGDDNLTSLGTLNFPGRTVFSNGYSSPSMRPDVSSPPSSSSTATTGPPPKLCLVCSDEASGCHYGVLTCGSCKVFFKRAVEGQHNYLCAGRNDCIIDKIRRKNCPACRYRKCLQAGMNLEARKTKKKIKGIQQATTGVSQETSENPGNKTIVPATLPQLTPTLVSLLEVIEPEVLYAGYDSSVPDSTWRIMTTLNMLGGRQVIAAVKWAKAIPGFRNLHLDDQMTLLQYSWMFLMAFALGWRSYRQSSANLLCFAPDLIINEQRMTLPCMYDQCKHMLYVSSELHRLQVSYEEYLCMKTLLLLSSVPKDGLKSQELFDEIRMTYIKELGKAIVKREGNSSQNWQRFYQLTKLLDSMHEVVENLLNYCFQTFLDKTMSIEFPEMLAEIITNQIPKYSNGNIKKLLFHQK
Method in brief: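 GR-bla HeLa cells (beta-lactamase reporter under glucocorticoid response element) were plated 4 h at 37 C/5% CO2, given compounds in DMSO, and incubated 18 h at 37 C. LiveBLAzer B/G FRET substrate was added for 2 h at room temperature, then fluorescence intensity read.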

[15] = qHTS assay for small molecule agonists of the p53 signaling pathway - cell viability (AID 651633; calls by dose curve; note: nearly all actives have a fitted effect of over 30% in size; note: potency is the fitted concentration of half-maximal effect)
Method in brief: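 p53RE-bla cells were treated with compound for 16 hours at 37 C. Cytotoxicity was then measured as CellTiter-Glo luminescence after 30 min at room temperature.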

[16] = qHTS assay to test for compound auto fluorescence at 590 nm (red) in HepG2 cell free culture (AID 720684)
Method in brief: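 Compound was pinned into wells holding MEM with 10% FBS and no cells, and red fluorescence was read at Ex/Em 540/590 nm. Signal is expressed as auto fluorescence equivalency relative to Rose Bengal sodium.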

[17] = qHTS assay to test for compound auto fluorescence at 460 nm (blue) in HEK293 cell free culture (AID 720681)
Method in brief: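 Compounds were added to cell-free DMEM with 10% FBS and fluorescence read directly. The blue channel used 405 nm excitation and 460 nm emission, with triamterene as the reference fluorophore.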

[18] = target: Glucocorticoid receptor (Homo sapiens) (UniProt P04150); experiment: qHTS assay to identify small molecule antagonists of the glucocorticoid receptor (GR) signaling pathway (AID 720692; active = well fitted inhibition curve with a large enough effect in the signal ratio in the repeat runs, not every such curve was filed as active; inconclusive = weak or mixed curves, or effect the other way; inactive = no such curve, though single readings can be large or run the other way; the % refers to the signal ratio; note: potency is the fitted concentration of half-maximal effect)
Method in brief: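 GR-bla HeLa cells (beta-lactamase reporter under glucocorticoid response element) were pre-plated 4 h at 37 C, treated with compounds plus 5 nM dexamethasone (final) for 18 h, then read by LiveBLAzer B/G FRET fluorescence after 2 h.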

[19] = qHTS assay for small molecule disruptors of the mitochondrial membrane potential (AID 720635); note: potency is the fitted concentration of half-maximal effect
Method in brief: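 HepG2 cells exposed to compound 1 hr at 37C, then Mito-MPS dye 30 min. Ratio read of aggregate (540/590 nm) versus monomer (490/535 nm) fluorescence.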

SMILES | Potency [1] | Potency [2] | Potency [3] | outcome [4] | outcome [5] | outcome [6] | outcome [7] | outcome [8] | outcome [9] | outcome [10] | outcome [11] | outcome [12] | outcome [13] | Potency [14] | Potency [15] | outcome [16] | outcome [17] | Potency [18] | Potency [19]
CCC(C)(C)O | inactive | inactive | inactive | inactive | inactive | inactive | inactive | inactive | inactive | inactive | inactive | inactive | inactive | inactive |  |  |  |  | 
COCc1cnc(C2=NC(C)(C(C)C)C(=O)N2)c(C(=O)O)c1 (configuration not stated) | inactive | inactive | inactive | inactive | inactive | inactive | inactive | inactive | inactive | inactive | inactive | inactive | inactive | inactive | inactive | inactive |  |  | 
Nc1ccc2c(c1)Cc1ccccc1-2 |  | inactive | inactive | inactive | inactive | inactive | inactive | inactive | inactive | inactive | inactive | inactive | inactive | inactive | inactive | inactive | inactive |  | 
CN1C(=O)CN=C(c2ccccc2)c2cc([N+](=O)[O-])ccc21 |  |  |  | inactive | inactive | inactive |  | inactive | inactive | inactive | inactive | inactive | inactive | 0.338 µM [inconclusive] (active) | inactive | inactive | inactive |  | 
CC(C)c1ccc(NC(=O)N(C)C)cc1 | inactive | inactive | inactive | inactive | inactive | inactive | inactive | inactive | inactive | inactive | inactive | inactive | inactive | inactive | inactive | inactive | inactive | inactive | 
O=C(O)C(F)(F)C(F)(F)C(F)(F)C(F)(F)C(F)(F)C(F)(F)C(F)(F)C(F)(F)F | inactive |  |  | inactive | inactive | inactive |  | inactive | inactive | inactive | inactive | inactive | inactive | inactive | 61.1 µM (active) | inactive | inactive |  | 
O=C(O)COc1cc(Cl)c(Cl)cc1Cl | inactive | inactive | inactive | inactive | inactive | inactive | inactive | inactive | inactive | inactive | inactive | inactive | inactive | inactive | inactive | inactive | inactive | inactive | 
CCNC(=O)NC(=O)/C(C#N)=N/OC | inactive | inactive |  | inactive | inactive | inactive | inactive | inactive | inactive | inactive | inactive | inactive | inactive |  | inactive | inactive | inactive |  | 
CCC1(CC)C(=O)NC(=O)NC1=O | inactive | inactive | inactive | inactive | inactive | inactive |  | inactive | inactive | inactive | inactive | inactive | inactive | inactive | inactive | inactive | inactive | inactive | 
CN(C)c1ccc(N=O)cc1 | 21.8 µM (active) and 68.6 µM (active) | 61.3 µM (active) and 54.5 µM (active) | 17.3 µM (active) and 48.6 µM (active) | inactive | inactive | inactive |  | inactive | inactive | inactive | inactive | inactive | inactive | inactive | 21.8 µM (active) | inactive |  | 38.9 µM (active) | 
O=C(N/N=C/c1ccc([N+](=O)[O-])o1)c1cc([N+](=O)[O-])cc([N+](=O)[O-])c1O | inactive |  | inactive | inactive | inactive | inactive | inactive | inactive | inactive | inactive | inactive | inactive | inactive | inactive | 26.6 µM (active) | inactive | inactive |  | 
Cc1ncc(C[n+]2csc(CCO)c2C)c(N)n1 |  | inactive | inactive | inactive | inactive | inactive | inactive | inactive | inactive | inactive | inactive | inactive | inactive |  | inactive | inactive |  |  | 
CN1C[C@H](C(=O)N[C@]2(C)O[C@@]3(O)[C@@H]4CCCN4C(=O)[C@H](Cc4ccccc4)N3C2=O)C=C2c3cccc4[nH]cc(c34)C[C@H]21 | inactive |  | inactive | inactive | inactive | inactive | inactive | inactive | inactive | inactive | inactive | inactive | inactive | inactive | inactive | inactive | inactive |  | 4.22 µM (active) and 9.73 µM (active) and 18 µM (active)
CCc1ccccc1N | inactive | inactive | inactive | inactive | inactive | inactive |  | inactive | inactive | inactive | inactive | inactive | inactive | inactive | inactive | inactive | inactive |  | 
C=CC(=O)OCC | inactive | inactive | inactive | inactive | inactive | inactive | inactive | inactive | inactive | inactive | inactive | inactive | inactive | inactive | inactive |  | inactive |  | 
CCCCCBr | inactive | inactive | inactive | inactive | inactive | inactive |  | inactive | inactive | inactive | inactive | inactive | inactive | inactive | inactive |  |  | inactive | 
CC(C)(C)N(NC(=O)c1ccc(Cl)cc1)C(=O)c1ccccc1 | inactive |  |  | inactive | inactive | inactive |  | inactive | inactive | inactive | inactive | inactive | inactive | inactive | inactive | inactive | inactive | inactive | 60.8 µM (active)
